Measured values taken from ChEMBL document CHEMBL1961873, “Compounds: GSK PKIS; Assays: Nanosyn kinase panel” (2012).

Molecular target: Glycogen synthase kinase-3 beta (Homo sapiens) (UniProt P49841)
Settings: at 1 µM
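Also: reported values are mean percent inhibition of GSK3B.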

Chain of Glycogen synthase kinase-3 beta (Homo sapiens) (P49841 whole entry, looked up): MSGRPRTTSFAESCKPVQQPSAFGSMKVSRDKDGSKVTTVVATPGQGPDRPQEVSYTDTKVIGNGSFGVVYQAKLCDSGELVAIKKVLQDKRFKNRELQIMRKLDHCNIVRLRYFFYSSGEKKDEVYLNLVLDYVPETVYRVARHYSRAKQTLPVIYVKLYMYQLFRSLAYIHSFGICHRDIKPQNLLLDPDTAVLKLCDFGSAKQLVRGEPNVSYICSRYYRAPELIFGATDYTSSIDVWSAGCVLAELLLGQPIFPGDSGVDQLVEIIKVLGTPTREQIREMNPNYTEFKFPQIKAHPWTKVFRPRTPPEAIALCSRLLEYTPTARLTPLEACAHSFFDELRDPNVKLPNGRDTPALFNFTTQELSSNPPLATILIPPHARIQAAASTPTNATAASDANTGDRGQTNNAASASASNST

Compound	inhibition [%]
Cc1ccc(C(=O)NC2CC2)cc1-c1ccc2[nH]ncc2c1	1.14
OCc1ccc(-c2nc(-c3ccccn3)c(-c3ccc4c(c3)OCO4)[nH]2)cc1	3.44
CC(C)c1ccc2c(c1)NC(=O)/C2=N/Nc1ccc(S(N)(=O)=O)cc1	16.8
CN(C)C(=O)O[C@@H]1CN[C@@H](C#Cc2cc3ncnc(Nc4ccc(OCc5cccc(F)c5)c(Cl)c4)c3s2)C1	7.41
COc1cccc(-n2nc(C)c3c(N/N=C(\C)c4ccncc4)ncnc32)c1	9.41
COC(=O)c1ccc2c(c1)C(=Cc1cc(Br)c(O)c(Br)c1)C(=O)N2	44.2
Oc1cccc(-c2nc(-c3ccccc3)[nH]c2-c2ccncc2)c1	18.9
NS(=O)(=O)c1ccc(N/N=C2\C(=O)Nc3ccc(Cl)cc32)cc1	54.1
COC(=O)Nc1nc2cc(Oc3ccc(NC(=O)Nc4cccc(Br)c4)cc3)ccc2[nH]1	6.86
COC(=O)c1cncc(/C=C/c2c(C)cc(O)cc2C)c1	12.9
COc1cc(/C=N/Nc2ncnc3c2cnn3C(C)C)ccc1O	32.9
CCS(=O)(=O)c1ccc(OC)c(Nc2nccc(N(C)c3ccc4c(C)n[nH]c4c3)n2)c1	1.7
[O-][S+]1CCN(Cc2ccc(-c3ccc4ncnc(Nc5ccc(OCc6ccccc6)c(Cl)c5)c4c3)o2)CC1	1.33
c1ccc(Cc2nc3ccc(Nc4ncnc5ccccc45)cc3[nH]2)cc1	7.73
CCS(=O)(=O)c1ccc(OC)c(Nc2ncc(-c3cccc(OC)c3)o2)c1	11.2
CCn1c(-c2nonc2N)nc2ccc(F)cc21	3.37
CN(C)c1cc2c(Nc3ccc4c(cnn4Cc4ccccc4)c3)ncnc2cn1	4.25

Compound	inhibition [%]
COc1cc2ncnc(Nc3ccc4c(cnn4Cc4ccccc4)c3)c2cc1OC	7.35
O=C1Nc2ccc(-c3cccnc3)cc2C1=Cc1cc(Br)c(O)c(Br)c1	21.4
COc1cc2ncnc(Nc3ccc(C)c(O)c3)c2cc1OC	11.2
Cc1ccc2c(-c3ccnc(Nc4ccc5c(c4)OCCO5)n3)c(-c3ccc(C(F)(F)F)cc3)nn2n1	10.2
Cc1ccc2c(-c3ccnc(Nc4cccc(C(F)(F)F)c4)n3)c(-c3ccccc3)nn2n1	76
C[C@@H](Oc1cc(-n2cnc3ccc(OC[C@@H](O)CO)cc32)sc1C(N)=O)c1ccccc1Cl	4.23
CN(C)CCCn1c(-c2nonc2N)nc2cnccc21	12.3
CN(c1ccc(NC(=O)Nc2ccc(OC(F)(F)F)cc2)cc1)c1ccnc(Nc2cccc(S(N)(=O)=O)c2)n1	13.6
O=C1Nc2ccccc2/C1=C/Nc1ccc2[nH]c(=O)[nH]c2c1	12
Cc1ccc2c(c1)/C(=N/Nc1ccc(S(N)(=O)=O)cc1)C(=O)N2	23.7
CCCN1CCCC(c2ccc(Nc3nc(Nc4cc(F)ccc4C(N)=O)c4cc[nH]c4n3)c(OC)c2)C1 (centres undefined)	4.25
Nc1nccc(-c2c(-c3ccc(F)cc3)nn3cc(C(F)(F)F)ccc23)n1	-1.01
NS(=O)(=O)c1ccc(-c2cc3ccncc3cc2OCc2ccccc2)cc1	3.98
NC(=O)c1sc(-n2cnc3ccccc32)cc1OCc1ccccc1Br	11.8
O=S(=O)(CCOCc1ccc(-c2ccc3ncnc(Nc4ccc(OCc5cccc(F)c5)c(Cl)c4)c3c2)o1)c1ccccc1	5.91
Nc1ccc(C#Cc2cncnc2Nc2ccc(OCc3cccc(F)c3)c(Cl)c2)cc1	0.21
ON=C1CCc2cc(-c3nc(C4CCNCC4)[nH]c3-c3ccncc3)ccc21	4.56
